The results in this text go back to PubChem BioAssay (NCATS).

Several values for one entry are separate records, joined by “and”; a condition that tells them apart may be missing. Identical values can stand only once. Results filed as inconclusive are left out. For some of these results: Results with a measured potency or affinity are listed apart. Activity calls are given as the source filed them.

Assay [1] in a line: qHTS assay for small molecule agonists of the antioxidant response element (ARE) signaling pathway measured by Nrf2-dependant transcriptional activity - cell viability counter screen (AID 720653; active = well fitted curve in the direction sought with a large enough effect in the repeat runs; an effect the other way counts as inactive or inconclusive; note: % is set by controls: 0 for no effect and ±100 for the full control effect). The note with it: ARE-bla HepG2 viability, CellTiter-Glo ATP luminescence, 16 h; max response: stronger effect = lower value. The procedure, abridged:
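Cytotoxicity counter screen: intracellular ATP quantified by CellTiter-Glo luminescence in the same ARE-bla HepG2 plates, after 16 h compound exposure and a 2 h beta-lactamase substrate step.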

Assay [2] is described as follows: qHTS Assay for Identifying Gametocytocidal Compounds (AID 743244).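 For max response: % is set by controls: 0 for no effect and ±100 for the full control effect; actives lower the fluorescent signal which means gametocytes are killed.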 Note: potency is the fitted concentration of half-maximal effect. The conditions noted are these: P. falciparum 3D7 stage III-V gametocytes, alamarBlue, 72 h; max response: stronger effect = lower value. The procedure, abridged:
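In this qHTS viability screen, late-stage 3D7 gametocytes are incubated with compound for 72 h, then with alamarBlue for 24 h; reduced resorufin fluorescence marks killing.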
A general note: qHTS replaces the single test concentration by a dilution series.

Assay [3] in a line: qHTS assay for cell viability of HEK293 cells (AID 743288). Note: % is set by controls: 0 for no effect and ±100 for the full control effect; nearly all actives have a fitted effect of over 50% in size. The note with it: ATP luminescence (CellTiter-Glo), 18 h; max response: stronger effect = lower value. The method in brief: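 Total intracellular ATP, measured with a luciferase-coupled reagent, indicates the number of viable HEK293 cells. Exposure to test chemicals lasts 18 h at 37 C in 1,536-well format at 2,000 cells/well.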

Assay [4] in a line: qHTS assay for cell viability of the p53RE-bla HCT-116 cell line (AID 743292). Note: % is set by controls: 0 for no effect and ±100 for the full control effect; nearly all actives have a fitted effect of over 55% in size. The conditions noted are these: p53RE-bla HCT-116 viability, ATP luminescence, 16 h; series mostly up to 95 µM. The procedure, abridged:
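ATP-based luminescent viability (CellTiter-Glo, 30 min RT) after 16 h compound treatment at 37 C of p53RE-bla HCT-116 cells, seeded at 4,000 cells/well and rested 5 h before dosing.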

The conditions of assay [5]: Ebola virus entry assay, green channel fluorescence.
The conditions of assay [6]: Ebola virus entry assay, reporter ratio channel; Channel type: primary.
For assay [7] the following is noted: Ebola virus entry assay, blue channel (ratio component).
Assay [8] deals with T1, Hexokinase-4 (Homo sapiens) + Glucokinase regulatory protein (Homo sapiens) (UniProt P35557+Q14397). The assay is described as follows: qHTS assay for inhibitors of recombinant human GCK-GKRP interaction: Diaphorase-coupled assay (AID 743205). The conditions noted are these: G6PDH/diaphorase resorufin fluorescence; series mostly up to 57.5 µM. The procedure, abridged:
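A kinetic fluorescence read (Ex 525/Em 590 nm, every minute for 30 minutes) tracked resorufin from a G6PDH-diaphorase coupled GCK reaction. It contained 10 nM GST-GCK, 10 nM FLAG-GKRP, 5 mM glucose, 0.4 mM ATP in Hepes pH 7.6. Normalized to with/without-enzyme DMSO controls.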

In assay [9] the target is T1, Hexokinase-4 (Homo sapiens) + Glucokinase regulatory protein (Homo sapiens). The assay is described as follows: qHTS assay for inhibitors of recombinant human GCK-GKRP interaction: ADP-Glo assay (AID 743206).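 Note: plate controls were DMSO plus enzyme for no effect and no enzyme for full effect.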 The note with it: ADP-Glo luminescence, 60 min, 0% = vehicle-only wells with enzyme present; series mostly up to 76.9 µM. The procedure, abridged:
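GST-GCK and FLAG-GKRP (15 nM each in the dispensed mix, with 2 uM S6P) react with 0.4 mM ATP and 5 mM glucose (final) in Hepes pH 7.6 for 60 min at room temperature. ADP is measured by ADP-Glo luminescence.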

Assay [10] shares this target. The assay is described as follows: qHTS assay for inhibitors of recombinant human GCK-GKRP interaction: HTRF assay (AID 743207).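 Note: 0% = DMSO with GCK present and -100% = DMSO wells lacking GCK.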 The note with it: recombinant GCK-GKRP HTRF binding, 60 min; series mostly up to 57.5 µM. The method in brief: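 After 60 min equilibration at room temperature with anti-FLAG XL665 and anti-GST antibodies, FRET ratio (665/615 nm, excitation 320 nm) was read. Proteins: GST-GCK and FLAG-GKRP, each 5 nM, plus 2 uM S6P, pH 7.1 buffer; GCK-free wells define minimum signal.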

The nature of assay [11]: qHTS profiling of the MIPE4 collection as inhibitors of Plasmodium falciparum (3D7) proliferation (AID 743344; call rule not given here;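 note: scaled between DMSO vehicle wells and 0.29 µM artemisinin as full inhibition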). The note with it: P. falciparum 3D7 in erythrocytes, SYBR Green DNA fluorescence, 72 h; at 28.5 µM (top of the series). The procedure, abridged:
(§1)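 Erythrocytes infected with P. falciparum (0.3% parasitemia, 2.5% hematocrit) incubated with compounds 72 h at 37 C, 5% CO2. Lysis with saponin/Triton buffer containing SYBR Green I, overnight at room temperature in the dark; DNA fluorescence (485/535 nm) normalised to 0.29 uM artemisinin and DMSO.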

Assay [12] is described as follows: qHTS profiling of the MIPE4 collection as inhibitors of Plasmodium falciparum (DD2) proliferation (AID 743345; call rule not given here). The note with it: P. falciparum Dd2 in erythrocytes, SYBR Green DNA, 72 h; at 28.5 µM (top of the series) unless noted. The method in brief:
as §1

Assay [13] is described as follows: qHTS profiling of the MIPE4 collection as inhibitors of Plasmodium falciparum (DD2) proliferation (Rep 2) (AID 743346; call rule not given here). The conditions noted are these: P. falciparum Dd2 in erythrocytes, SYBR Green DNA, 72 h; at 28.5 µM (top of the series). The method in brief: as §1
A short description of assay [14]: qHTS profiling of the MIPE4 collection as inhibitors of Plasmodium falciparum (HB3) proliferation (AID 743347; call rule not given here;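 note: plate controls were DMSO vehicle wells for no effect and artemisinin wells for full effect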). The conditions noted are these: P. falciparum HB3 in erythrocytes, SYBR Green DNA, 72 h; at 28.5 µM (top of the series). The procedure, abridged:
as §1

The conditions of assay [15]: Ebola virus entry assay, blue channel fluorescence.
The conditions of assay [16]: Ebola virus entry reporter assay, green channel fluorescence. In general terms: Reporter assays use an easily measured gene product as a stand-in for the process of interest.

T1 sequence (P35557 whole entry, looked up): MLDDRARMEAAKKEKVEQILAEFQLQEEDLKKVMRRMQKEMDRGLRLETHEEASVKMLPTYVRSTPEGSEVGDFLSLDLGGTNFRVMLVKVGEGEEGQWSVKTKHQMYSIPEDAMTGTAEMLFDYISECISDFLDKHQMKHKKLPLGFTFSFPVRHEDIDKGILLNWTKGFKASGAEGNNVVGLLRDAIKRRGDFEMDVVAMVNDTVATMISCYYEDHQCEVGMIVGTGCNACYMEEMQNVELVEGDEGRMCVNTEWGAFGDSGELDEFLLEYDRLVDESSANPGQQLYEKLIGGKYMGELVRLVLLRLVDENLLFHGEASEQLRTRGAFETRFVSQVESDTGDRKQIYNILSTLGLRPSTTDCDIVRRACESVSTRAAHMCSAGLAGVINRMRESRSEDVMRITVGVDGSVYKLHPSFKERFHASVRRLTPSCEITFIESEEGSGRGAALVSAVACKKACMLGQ
T1 sequence (Q14397 whole entry, looked up): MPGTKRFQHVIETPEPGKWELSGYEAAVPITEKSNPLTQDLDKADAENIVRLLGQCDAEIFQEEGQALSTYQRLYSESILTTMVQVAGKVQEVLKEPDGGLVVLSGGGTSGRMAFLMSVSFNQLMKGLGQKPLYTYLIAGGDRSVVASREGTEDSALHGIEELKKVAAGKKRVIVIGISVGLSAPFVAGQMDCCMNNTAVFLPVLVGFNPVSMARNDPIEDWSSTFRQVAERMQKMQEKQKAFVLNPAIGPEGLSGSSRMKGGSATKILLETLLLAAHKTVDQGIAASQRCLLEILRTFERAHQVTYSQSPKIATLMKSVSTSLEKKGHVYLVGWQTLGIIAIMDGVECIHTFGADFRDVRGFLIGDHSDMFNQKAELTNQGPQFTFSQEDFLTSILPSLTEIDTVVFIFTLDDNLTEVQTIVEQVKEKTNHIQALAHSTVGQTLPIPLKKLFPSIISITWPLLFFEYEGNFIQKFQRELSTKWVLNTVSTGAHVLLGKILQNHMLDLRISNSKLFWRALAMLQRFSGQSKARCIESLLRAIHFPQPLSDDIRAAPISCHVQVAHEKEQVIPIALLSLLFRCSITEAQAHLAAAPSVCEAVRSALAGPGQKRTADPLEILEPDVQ

`CCOCCOC(C)=O`: the max response is 4.03% (inactive) in [1], 4.31% (inactive) in assay [2] and -0.828% (inactive) in [3]. In addition, the Potency entry in [4] was “inactive”. In addition, the compound was classed as inactive in assay [5], in [6] and in assay [7].
For the compound `CCCN1CCO[C@@H]2c3cc(O)ccc3OC[C@H]21`, the result in [8], in [9] and in assay [10] was inactive. In [2], the max response is -5.59% (inactive) and 5.71% (inactive).
`CCCCCCCCCCCCCCCC[N+](C)(C)C`: the max response in assay [1] was -27.3% (inactive) and -1.44% (inactive); in [3] it was -5.85% (inactive). For the same compound, the Potency in [2] is 10 µM (active). Moreover, the Potency entry in assay [4] is “inactive”.
Take `C=CCN1CC[C@]23CCCCC2[C@H]1Cc1ccc(O)cc13` (stereo not given in full): the outcome in [8], in assay [9] and in [10] was inactive.
Turning to `O=C1C(I)=CC(=C(c2cc(I)c(O)c(I)c2)c2ccccc2C(=O)O)C=C1I`, in assay [2], the max response is 4.96% (inactive) and 16.9% (inactive). For the same compound, the result in assay [5], in [6] and in [7] was inactive.
Regarding `O=C(O)CC[N+](=O)[O-]`, the result in [8], in [9] and in assay [10] was inactive. The max response in [2] is 13% (inactive).
For `CN[C@@H](C)[C@H](O)c1ccccc1`, in [2], the max response is -11.3% (inactive). For the same compound, the compound was classed as inactive in assay [5], in assay [6] and in assay [7].
On to `CCCCCC[C@H]1C(=O)O[C@H](C)[C@H](NC(=O)c2cccc(NC=O)c2O)C(=O)O[C@@H](C)[C@@H]1OC(=O)CC(C)C`, for which the figures for the max response in assay [1] and in [3] were -26.8% (inactive) and -27.4% (inactive), respectively. This compound returned a parasite growth, % of DMSO control in assay [11] of 12%. For the same compound, the parasite growth remaining, % of DMSO control (lower = more inhibition) in assay [12] was 17.3%. The compound also had a parasite growth, % of control (lower = inhibition) in [13] of 14.5%.
Turning to `CCC1(CCC(C)C)C(=O)NC(=O)NC1=O`, the max response in assay [2] is 2.89% (inactive). The outcome in assay [5], in assay [6] and in assay [7] was inactive.
Regarding `CCOc1cc(NC(C)=O)ccc1C(=O)OC`, the result in [6] was inactive.
In the case of `c1ccc2sc(C3(N4CCCCC4)CCCCC3)cc2c1`, the result in assay [8], in assay [9] and in assay [10] was inactive. Moreover, in assay [2], the max response was 6.13% (inactive).
As for `COC(=O)c1cncn1C(C)c1ccccc1` (stereo not given), the max response in assay [2] was -7.45% (inactive). The outcome in [5], in [6] and in [7] was inactive.
In the case of `CC(C)NC(C)Cc1ccc(I)cc1` (stereo not given), the outcome in [8], in assay [9] and in assay [10] was inactive. Besides, the max response in assay [2] is 8.77% (inactive).
On to `CCCCCCCCc1ccc(O)cc1`, for which the max response is -0.124% (inactive) and 0.446% (inactive) in [1]; -6.88% (inactive) in assay [2]; -15.8% (inactive) and -26% (inactive) in assay [3]. Moreover, the Potency result in assay [4] was “inactive”.
Regarding `CC(C)(C)NC[C@H](O)c1ccc(O)cc1Cl`, the max response in [2] is 2.84% (inactive). In addition, the call in assay [5], in assay [6] and in assay [7] was inactive.
`Clc1ccccc1CN1CCc2sccc2C1`: the result in assay [6] and in assay [7] was inactive.
As for `CC(C)(O)C(=O)Nc1ccc([N+](=O)[O-])c(C(F)(F)F)c1`, the max response in [1] was -5.91% (inactive); in assay [3] it was -8.24% (inactive). For the same compound, the Potency entry in assay [4] was “inactive”. The parasite growth, % of DMSO control in assay [11] was 82.8%. The compound further showed a parasite growth remaining, % of DMSO control (lower = more inhibition) in assay [12] of 97.4%. The same compound had a parasite growth, % of control (lower = inhibition) in [13] of 70.6%.
As for `CC(=O)Nc1ccc(O)cc1`, the outcome in [6] and in assay [7] was inactive.
Turning to `CN(C)[C@@H]1C(=O)C(C(N)=O)=C(O)[C@@]2(O)C(=O)C3=C(O)c4c(O)cccc4[C@@](C)(O)[C@H]3[C@H](O)[C@@H]12`, the max response in assay [1] is -0.377% (inactive) and -4.28% (inactive) and 10.9% (inactive); in [2] it was -4.72% (inactive) and -5.37% (inactive); in [3], -3.99% (inactive) and -10.9% (inactive) and -2.39% (inactive). Moreover, in assay [4], the Potency entry was “inactive”. In [11], this compound gave a parasite growth, % of DMSO control of 29.4%. The compound further showed a parasite growth remaining, % of DMSO control (lower = more inhibition) in assay [12] of 45.1%. In addition, the parasite growth, % of control (lower = inhibition) in assay [13] turned out to be 32%. The growth, % of control in assay [14] came to 19.3%.
Take `Clc1cnc(Oc2ccc(Oc3ncc(Cl)cc3Cl)cc2)c(Cl)c1`: the max response is -6.15% (inactive) in assay [1], 17.9% (inactive) in assay [2] and -12.9% (inactive) in assay [3]. Further, the result in [8], in assay [9] and in assay [10] was inactive. The Potency entry in [4] is “inactive”.
Take `CNCCc1c[nH]c2ccc(O)cc12`: the result in [8], in assay [9] and in assay [10] was inactive.
In the case of `O=C(O)c1ccccc1O`, the result in [6] and in assay [7] was inactive.
For `CC(C)Oc1cccnc1N(C)C1CCN(Cc2ccccc2)CC1`, the outcome in [8], in assay [9] and in assay [10] was inactive. Moreover, in assay [2], the max response is -6.11% (inactive).
For the compound `CN1[C@@H]2CC[C@H]1CC(OC(=O)C(O)c1ccccc1)C2` (stereo not given in full), in [7], the outcome was inactive.
For the compound `Cc1cc(C(=O)NNCc2ccccc2)no1`, the result in assay [15] and in assay [16] was inactive.
For the compound `S=C(SSC(=S)N1CCCCC1)N1CCCCC1`, the Potency in assay [2] is 0.148 µM (active). Also, the outcome in [5], in assay [6] and in assay [7] was inactive.
As for `O=C(Cc1ccc(Cl)c(Cl)c1)N1CCCCC1CN1CCCC1` (stereo not given), the outcome in assay [8], in assay [9] and in [10] was inactive. Also, the max response in assay [2] is 17.1% (inactive).
As for `CC(O)CN1CCN(CC(=O)[O-])CCN(CC(=O)[O-])CCN(CC(=O)[O-])CC1.[Gd+3]` (stereo not given), the max response in assay [2] is 1.03% (inactive) and -10.9% (inactive). The outcome in [6] and in [7] was inactive.
`O=C(O)C(Cl)Cl`: the max response in assay [1] was -10.5% (inactive) and 2.18% (inactive); in assay [2], -4.42% (inactive) and 4.64% (inactive); in assay [3], -7.67% (inactive) and 1.66% (inactive). The Potency entry in assay [4] was “inactive”. Moreover, the result in [5], in [6] and in [7] was inactive.
